This is a sample that favours compounds with a hit; in the whole collection about 2.6% have one here.
Luciferase inh: firefly luciferase inhibition; AID 411; P08659; 72,000 compounds, 2.2% hits; purified firefly luciferase, luminescence, 8 min; Potency, µM (series often up to 57.1 µM), usual class: inhibitors; further: nearly all actives have a fitted effect of over 40% in size
Target sequence (P08659 whole entry, looked up): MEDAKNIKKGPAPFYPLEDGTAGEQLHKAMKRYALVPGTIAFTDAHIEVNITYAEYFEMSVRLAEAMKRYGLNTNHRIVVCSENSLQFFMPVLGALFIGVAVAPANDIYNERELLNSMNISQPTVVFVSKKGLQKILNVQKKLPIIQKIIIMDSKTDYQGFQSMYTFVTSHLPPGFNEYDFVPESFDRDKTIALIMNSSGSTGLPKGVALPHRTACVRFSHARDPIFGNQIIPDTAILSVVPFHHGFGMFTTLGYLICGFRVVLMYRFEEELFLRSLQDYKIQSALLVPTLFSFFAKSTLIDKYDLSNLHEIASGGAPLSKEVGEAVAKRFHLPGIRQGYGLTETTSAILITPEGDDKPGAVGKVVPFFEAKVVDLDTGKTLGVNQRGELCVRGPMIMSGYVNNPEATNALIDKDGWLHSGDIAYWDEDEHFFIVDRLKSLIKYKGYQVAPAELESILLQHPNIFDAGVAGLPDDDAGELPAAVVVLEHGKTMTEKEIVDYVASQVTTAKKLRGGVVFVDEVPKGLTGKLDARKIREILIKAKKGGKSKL
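Firefly luciferase (PKLight detection mix) with 10 uM ATP in pH 7.2 imidazole buffer (KCl, MgCl2, Tween 20, BSA). Compounds tested across a concentration series (qHTS). Luminescence read after 8 min at ambient temperature.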
HBB splice mod: modulators of hemoglobin beta chain splicing. HBB splicing reporter cell assay, activation; EGFP reporter with mutant IVS2-654 intron; response scale: normalised to 500 nM splice-correcting PNA. Potency, µM (highest dose often 46.1 µM), most hits filed as activators. 65,000 compounds, 0.06% hits
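Compounds were applied for 2 days to HeLa EGFP-654 cells, 500/well in Optimem with 2% FCS. The reporter's EGFP is disrupted by mis-splicing of beta-globin intron IVS2-654. Readout: summed well GFP fluorescence from 488 nm laser scanning; reference was 500 nM antisense […] 654 PNA.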
Ub-GFP proteasome: inhibits proteasome, raising ubiquitin-GFP reporter fluorescence; Ubiquitin-GFP reporter cells, proteasome inhibition, GFP fluorescence; response scale: untreated = 0%, 10 µM MG-132 = 100%; Potency, µM (top dose mostly 45.9 µM), most hits filed as activators; 67,000 tested, under 10 active; AID 526; active means well fitted activation curve with a large enough effect, not every such curve was filed as active; inconclusive means small, poorly fitted or top-dose-only effect, or another doubt; inactive means no such curve, though single readings can be large or run the other way
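U2OS cells stably expressing ubiquitin(G76V)-GFP, seeded overnight in 0.5% FBS medium, were exposed to compounds (qHTS, 46 uM to 2.9 nM) for 4 hr at 37 °C. GFP-positive cells were counted by laser cytometry (488 ex/515 em), normalized between basal and 10 uM MG-132.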
GFP derepression: derepresses silenced GFP locus in mouse C127i cells; Potency, µM (doses to about 46.1 µM); 68,000 compounds, 0.09% hits; mouse C127i GFP locus derepression, cytometry, 30 h; AID 597
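Locus derepression in mouse mammary C127i cells whose integrated CMV-GFP reporter is normally silent; GFP expression after 30 h compound treatment was quantified by counting fluorescent cells.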
Bst PK mod: modulators of Bacillus stearothermophilus pyruvate kinase | Potency, µM | purified pyruvate kinase, luminescence ATP production; ribose 5-phosphate activator present at AC10 | 51,000 compounds, 1.2% hits | AID 361; in the data active means potency below about 11 µM; inconclusive means mostly about 12 µM to 25 µM;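 the screen sought inhibitors and activators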
Of the large screens only hits and unclear results are named; the others gave an inactive call; ! = not confirmed by another sample. Unless noted, the call rests on the fitted dose curve; in most records, active means well fitted curve in the direction sought with a large enough effect; inconclusive means small, poorly fitted or top-dose-only effect, or another doubt; inactive means no such curve, though single readings can be large; an effect the other way counts as inactive or inconclusive.

CC(=O)c1c(C)nc2ccccc2c1N	Luciferase inh 3.16µM, Bst PK mod 2.46
CCN(CC)CCCN=Cc1c(O)n(Cc2ccc(F)cc2)c(=O)[nH]c1=O	Luciferase inh 12.6µM (no result: Bst PK mod)
COC(=O)c1ccc(COC(=O)c2ccccn2)cc1	Luciferase inh 25.1µM (no result: Bst PK mod)
N[C@H](Cn1oc(=O)[nH]c1=O)C(=O)O	none (no result: Bst PK mod)
CCN1C[C@@]2(COC(=O)c3ccccc3N3C(=O)C[C@H](C)C3=O)CC[C@H](OC)[C@@]34[C@@H]5CC6[C@@H](OC)C[C@@](O)([C@H]5[C@H]6OC)C(O)([C@@H]13)[C@@H](OC)[C@H]24	none (no result: HBB splice mod, Bst PK mod)
CCCCCCn1c(O)c(C=NC2CCCCC2N)c(=O)[nH]c1=O (configuration not stated)	Luciferase inh 1.26µM, Bst PK mod 2.71
CN1CCN(c2ccc3nc(-c4ccc5nc(-c6ccc(O)cc6)[nH]c5c4)[nH]c3c2)CC1	Luciferase inh 3.98µM (no result: Bst PK mod)
CCN(CC)C(=O)N[C@@H]1C=C2c3cccc4[nH]cc(c34)C[C@@H]2N(C)C1	none (no result: Bst PK mod)
COc1ccc2c(c[n+](C)c3c4cc5c(cc4ccc23)OCO5)c1OC	Luciferase inh 31.6µM (no result: Bst PK mod)
CN1CC[C@@]2(c3cccc(O)c3)Cc3nc4ccccc4cc3C[C@H]2C1	Luciferase inh 25.1µM (no result: HBB splice mod, Bst PK mod)
CCCC[C@@H]1C[C@H]1C(NP(=O)(c1ccccc1)c1ccccc1)c1ccc(Cl)cc1 (some centres not stated)	none (no result: Luciferase inh, Ub-GFP proteasome, GFP derepression, Bst PK mod)
CC(C)[C@@]1(NC(=O)[C@@H]2C=C3c4cccc5[nH]cc(c45)C[C@@H]3N(C)C2)O[C@]2(O)[C@H]3CCCN3C(=O)[C@H](Cc3ccccc3)N2C1=O	none (no result: Bst PK mod)
Cc1ccc2cccc(OC(=O)N3CCCC3)c2n1	Bst PK mod inconclusive
Cc1ccc2nc3c(cc2c1)CC1(C(=O)N(C)C(=O)N(C)C1=O)C1COCCN31 (configuration not stated)	Luciferase inh inconclusive (no result: Bst PK mod)
Cc1ccc2nc(N3CCN(C)CC3)[nH]c2c1	none (no result: Bst PK mod)
O=c1c2ccccc2[se]n1-c1ccccc1	Luciferase inh 15.8µM
CC(C)(C)[C@@]1(O)C[C@@H]2OC(=O)C[C@@]23C(=O)O[C@H]2OC(=O)[C@@H](O)[C@]231	none (no result: HBB splice mod, Bst PK mod)
O=C(Oc1ccc2ccccc2c1Cl)N1CCCC1	Luciferase inh 15.8µM (no result: Bst PK mod)
O=C1CCCN1CC#CCN1CCCC1	Luciferase inh 25.1µM! (no result: Bst PK mod)
COc1cc2c(cc1O)CCN[C@H]2C	none (no result: HBB splice mod, Bst PK mod)
CN(C)C(=O)Oc1ccc(OC(=O)c2ccccc2)cc1	Luciferase inh 15.8µM
CN1CSC(=S)N(C)C1	GFP derepression 6.31µM (no result: Bst PK mod)
COC(=O)c1ccccc1C(=O)OC	none (no result: Luciferase inh, Ub-GFP proteasome, GFP derepression, Bst PK mod)
Cc1nc2ccccc2c(=O)n1-n1cnnc1	none
CC1=NN=C(c2ccc(N)cc2)c2cc3c(cc2C1)OCO3	Luciferase inh 2µM! (no result: Bst PK mod)
Cc1ccc2nc3c(cc2c1)CC1(C(=O)N(C)C(=O)N(C)C1=O)C1CCCCN31 (configuration not stated)	Luciferase inh 6.31µM, Bst PK mod inconclusive
NNc1c(C(N)=O)c2c(N)ncnc2n1[C@@H]1O[C@H](CO)[C@@H](O)[C@@H]1O	none (no result: Bst PK mod)
COc1ccc(P2(=O)Nc3ccccc3N2)cc1	Luciferase inh 6.31µM (no result: Ub-GFP proteasome, Bst PK mod)
CC(C)(C)OOC(=O)c1ccccc1	none (no result: Luciferase inh, Ub-GFP proteasome, GFP derepression, Bst PK mod)
C[C@@H](CO)NC(=O)[C@H]1C=C2c3cccc4[nH]cc(c34)C[C@H]2N(C)C1	none (no result: HBB splice mod, Bst PK mod)
